From PubChem BioAssay AID651710 (Broad Institute, 2012)
“And” between values parts separate entries of the source, which are not always exact repeats. Equal entries are not always repeated. The campaign covered roughly 360,000 compounds. About 1,600 (0.44%) were called active. The list comes from a sample in which actives are over-represented; it also holds similar structures and randomly drawn compounds. A number with no mark means an inactive call.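 The calls were made as follows: active = every replicate showing at least 50% inhibition; inconclusive = mean inhibition at least 50% but not in every replicate; inactive = the rest.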

biological target: DNA repair protein RAD52 homolog (Homo sapiens) (UniProt P43351); assay: RAD52 DNA annealing inhibitors, primary screen, biochemical, FRET, single point, set 2 (AID 651710); details: recombinant RAD52 DNA annealing, FRET fluorescence; at 18.7 µM; active compounds read high
Sequence (P43351 whole entry, looked up): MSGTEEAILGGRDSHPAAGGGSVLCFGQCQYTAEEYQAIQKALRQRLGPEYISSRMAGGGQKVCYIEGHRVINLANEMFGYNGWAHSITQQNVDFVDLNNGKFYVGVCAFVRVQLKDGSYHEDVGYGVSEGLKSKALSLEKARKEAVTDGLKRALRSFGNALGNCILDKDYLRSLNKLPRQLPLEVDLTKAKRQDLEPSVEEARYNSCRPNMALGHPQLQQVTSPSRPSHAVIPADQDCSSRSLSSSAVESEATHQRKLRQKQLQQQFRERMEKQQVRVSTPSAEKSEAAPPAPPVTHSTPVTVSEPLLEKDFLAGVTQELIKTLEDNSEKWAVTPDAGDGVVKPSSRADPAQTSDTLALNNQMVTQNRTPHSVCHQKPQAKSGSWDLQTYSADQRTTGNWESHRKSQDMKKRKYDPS

SMILES | inhibition
COCC#Cc1cnc2c(c1)C(=O)N([C@H](C)CO)C[C@H](C)[C@@H](CN(C)C(=O)Nc1cc(F)ccc1F)O2 | -15.1%
CO[C@@H]1CN(C)C(=O)c2ccc(NC(=O)Nc3ccccc3)cc2OC[C@@H](C)N(C(=O)CN(C)C)C[C@H]1C | 5.57%
CN(C)C(CNC(=O)c1ccc(OCc2cn3ccccc3n2)cc1)c1ccco1 (configuration not stated) | -13.9%
CCN(CC(=O)Nc1ccc(NC(C)=O)cc1)C(=O)C1CC(=O)N(c2ccc3c(c2)OCCO3)C1 (configuration not stated) | 74.7% (active)
CCCCCCCCCCOC(=O)Cn1c(COc2ccc(C)cc2)[n+](C)c2ccccc21 | 79.8% (active)
O=C(C[C@@H]1C[C@@H]2c3cc(NC(=O)Nc4ccccc4F)ccc3O[C@@H]2[C@H](CO)O1)NCCc1ccccc1 | 2.98%
CC(=O)Nc1cc(-c2ccc(N3CCN(C)CC3)cc2)cn2c(-c3ccc(F)cc3)cnc12 | 18%
COc1ccccc1S(=O)(=O)N(C)C[C@H]1Oc2cc(C#CCC3CCCC3)ccc2S(=O)(=O)N([C@@H](C)CO)C[C@H]1C | 9.21%
COc1ccccc1C#Cc1ccc([C@@H]2[C@H](CO)N3CCCCN(C(=O)C4CCCC4)C[C@@H]23)cc1 | 71% (active)
CCN(CC)C(=O)CC(c1ccc2c(c1)OCO2)c1c(OC)cc(OC)c2c(-c3ccccc3)cc(=O)oc12 (configuration not stated) | -104%
O=C(/C=C/c1ccc(Cl)cc1)Nc1ccc(Br)cn1 | -0.893%
O=C(Nc1ccccc1)[C@@H]1[C@@H](CO)[C@@H]2Cn3c(cccc3=O)[C@@H]2N1C(=O)C1CC1 | 2.14%
Cc1c(CCO)sc[n+]1CC(=O)OC12CC3CC(CC(C3)C1)C2 | 9.07%
C[C@H]1CN([C@@H](C)CO)C(=O)c2cccc(NC(=O)C3CCOCC3)c2O[C@@H]1CN(C)C(=O)Nc1cccc2ccccc12 | 6.23%
O=C(Nc1ccccc1F)N[C@@H]1CC[C@H](CC(=O)N2CCCCC2)O[C@H]1CO | -11.7%
O=C([C@@H]1[C@@H](CO)[C@@H]2Cn3c(ccc(-c4ccccc4)c3=O)[C@H]1N2CCC(F)(F)F)N1CCCCC1 | 9.81%
COc1ccc(NC(=O)N(C)C[C@@H]2Oc3c(NS(C)(=O)=O)cccc3C(=O)N([C@H](C)CO)C[C@H]2C)cc1 | 1.83%
N#Cc1cccc(-c2ccc(C3[C@H]4CNC[C@@H]3N4Cc3cncnc3)cc2)c1 (some centres not stated) | -10.4%
CC(=O)Nc1cc(-c2cccc(CO)c2)cn2c(-c3cccc(C(F)(F)F)c3)cnc12 | -17.3%
C/C=C/c1ccc(C2[C@H]3CNC[C@@H]2N3Cc2cccc(F)c2)cc1 (some centres not stated) | 16.5%
CCN(CC)CCN(C(=O)c1ccc2c(c1)CCCC2)c1nc2c(OC)cccc2s1 | 53.9% (active)

SMILES | inhibition
CC(=O)c1cccc(-c2cnc3c(NC=O)cc(-c4cccc(C(=O)N(C)C)c4)cn23)c1 | -0.741%
O=C(CCC(=O)Nc1ccccc1)N/N=C/c1ccccc1F | -7.35%
CN(C)C(=O)C[C@@H]1C[C@@H]2c3cc(NC(=O)c4ccc5c(c4)OCO5)ccc3O[C@@H]2[C@H](CO)O1 | 5.11%
Cc1cccc(N(C)C(=O)c2cc3c(=O)[nH]c4ccc(C)cc4c3s2)c1 | -6.65%
CCCc1cn(CC[C@H]2CC[C@@H](NC(=O)C3CCOCC3)[C@@H](CO)O2)nn1 | -2.7%
CN(C)CC(=O)Nc1ccc2c(c1)[C@H]1C[C@@H](CC(=O)NCc3ccc(-c4ccccc4)cc3)O[C@H](CO)[C@H]1O2 | 60.2% (active)
Cc1oc2c(c1C(=O)N1CCOCC1)C(=O)c1ccccc1C2=O | -120%
CCN(CC)CCC(c1ccc2c(c1)OCO2)c1c(OC)cc(OC)c2c(-c3ccccc3)cc(=O)oc12 (configuration not stated) | 54.9% (active)
CCS(=O)(=O)N1CCC2(CC1)CN[C@H](CO)c1c2c2ccc(OC)cc2n1C | 5.49%
O=C(C1CCCCC1)N1CC2(C1)[C@H](c1ccccc1)[C@H](CO)N2CC1CCCC1 | -23.5%
C[C@H]1CN([C@@H](C)CO)C(=O)Cc2cc(NS(=O)(=O)c3ccc(Cl)cc3)ccc2O[C@@H]1CN(C)S(=O)(=O)c1ccccc1 | 0.925%
C[C@@H]1CCCCO[C@H](CN(C)C(=O)CCCN(C)C)[C@H](C)CN([C@@H](C)CO)C(=O)c2cc(NS(=O)(=O)c3ccccc3)ccc2O1 | 13.8%
CO[C@@H]1CN(C)C(=O)c2cc(NC(=O)Nc3ccc4c(c3)OCO4)ccc2OC[C@@H](C)NC[C@@H]1C | -75.6%
O=C(C[C@@H]1CC[C@H]2[C@@H](COC[C@H](O)CN2S(=O)(=O)c2ccccc2)O1)NCCN1CCCC1 | 8.64%
O=C(CN1CCOCC1)N1CC(=O)N2[C@H](C1)[C@H](c1ccc(/C=C/c3ccccc3)cc1)[C@@H]2CO | -3.93%
C[C@@H]1CCCCO[C@H](CN(C)Cc2ccccc2)[C@@H](C)CN([C@H](C)CO)C(=O)c2cc(NS(=O)(=O)c3ccc(Cl)cc3)ccc2O1 | 35.2% and -9.61%
Cc1noc(C)c1NC(=O)Nc1cccc2c1O[C@@H](CN(C)C(=O)Nc1ccc(C(F)(F)F)cc1)[C@@H](C)CN([C@@H](C)CO)C2=O | -2.22%
CN1c2ccc(-c3ccc(C#N)cc3)cc2[C@@H]2[C@@H](CCN2S(=O)(=O)c2cccc(F)c2)[C@@H]1CO | 8.85%
CO[C@H]1CN(C)C(=O)c2cc(NC(=O)Nc3ccccc3)ccc2OC[C@@H](C)N(C(=O)Nc2c(C)noc2C)C[C@@H]1C | 8.84%
O=C(C[C@H]1CC[C@@H](NC(=O)c2ccc(F)cc2)[C@@H](CO)O1)NCc1ccncn1 | -0.457%
Cc1c(CCOC(=O)CC23CC4CC(CC(C)(C4)C2)C3)sc[n+]1Cc1ccc([N+](=O)[O-])cc1 | 57.8% (active)

SMILES | inhibition
Cc1occc1C(=O)N/N=C/c1ccc(-c2cccc([N+](=O)[O-])c2)o1 | -14%
C=CCNC(=O)[C@H]1[C@@H]2C(=O)O[C@@H](c3ccccc3)[C@@H](c3ccccc3)N2[C@@H](c2ccccc2OCCO)[C@]12C(=O)N(C(=O)OCCOC)c1ccc(C#Cc3ccc(OC)cc3)cc12 | -0.136%
Clc1ccccc1Nc1nc(NCc2cccs2)nc2ccsc12 | -19.9%
CCN(CC)CCC(c1cc(OC)c(OC)c(OC)c1)c1c(OC)cc(OC)c2c(-c3ccccc3)cc(=O)oc12 (configuration not stated) | 46.3%
Cc1noc(C)c1S(=O)(=O)Nc1ccc2c(c1)CC(=O)N([C@@H](C)CO)C[C@H](C)[C@H](CN(C)C(=O)Nc1ccccc1)O2 | -0.934%
C[C@@H]1CN([C@H](C)CO)C(=O)c2cc(-c3ccc(C#N)cc3)cnc2O[C@@H]1CN(C)C(=O)Nc1ccccc1 | 4.39%
O=C(C1CCC1)N1C[C@@H]2N[C@H](C1)C2c1ccc(-c2cncnc2)cc1 (some centres not stated) | 17.7%
CCCc1ccc(OCC(O)CN2CCN(C(=O)OCC)CC2)cc1 (configuration not stated) | -8.19%
O=C(NC1CCC1)[C@H]1[C@H](CO)[C@H]2Cn3c(ccc(C4=CCCCC4)c3=O)[C@@H]1N2CC1CC1 | 1.51%
CC=Cc1ccc2n(c1=O)C[C@@H]1[C@@H](CO)[C@H](C(=O)NCC)[C@H]2N1CCC(F)(F)F (mixture of isomers) | 75.5% (active)
CCCNC(=O)C[C@H]1C[C@H]2c3cc(NC(=O)NC4CCCCC4)ccc3O[C@H]2[C@H](CO)O1 | 3.19%
CN(CC1CCCO1)S(=O)(=O)c1ccc(C(=O)Nc2ccc([N+](=O)[O-])cc2)cc1 (configuration not stated) | -8.13%
N#C[C@@H]1[C@H](c2ccccc2C2=CCCCC2)[C@@H](CO)N1S(=O)(=O)c1cccc(F)c1 | -3.37%
CC(C)NC(=O)N1C[C@@H]2[C@H](c3ccccc31)[C@H](CO)N2C(=O)C1CCCC1 | 0.805%
CCN(CC)CCCNC(=O)c1cc2c(=O)[nH]c3ccc(C)cc3c2s1 | 54.3% (active)
Cc1ccc2nc(CN(C)C(=O)[C@@H](Cc3ccccc3)NC(=O)[C@H]3O[C@@H](n4ccc(=O)[nH]c4=O)[C@H](O)[C@@H]3O)[nH]c2c1 | 5.6%
O=C(c1ccccc1)N1CCN(c2cc(-c3ccccc3)nc3cc(-c4cccc(Cl)c4)nn23)CC1 | -9.17%
CN(Cc1ccccc1F)c1cc2c(c3c1ccn3C)C1CCC2O1 (configuration not stated) | 61% (active)
CC(O)c1ccc(OCCN(C)c2ccccn2)cc1 (configuration not stated) | -7.28%
COc1ccc2sc(N(CCCN(C)C)C(=O)c3ccc(S(=O)(=O)N(C)C4CCCCC4)cc3)nc2c1 | 62.7% (active)
